According to PubChem BioAssay (Tox21):
Results filed as inconclusive are left out. Where a call stands in place of a potency, no number is given. Activity calls are given as the source filed them. Calls follow the shape of the dose curve; as a rule, active = well fitted cell-killing curve with a large enough effect in the repeat runs; inconclusive = weak or mixed curves, or effect the other way; inactive = flat fitted curve, though single readings scatter.

Test: cAMP Responsive Elements (CRE) small molecule agonists, cell-based qHTS assay: qHTS cell viability counter screen (AID 2060914);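 also: viability read after 3 h of compound exposure; nearly all actives have a fitted effect of over 50% in size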
Conditions: CRE-bla HEK293T viability, CellTiter-Glo luminescence, 5 h; series mostly up to 92.4 µM
Method in brief: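 CRE-bla HEK 293T cells, plated 18 h at 37 °C, were exposed to compounds for 3 h at 37 °C/5% CO2. Viability was then measured in the same wells by CellTiter-Glo luminescence after 30 min at room temperature.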
Potency is read from the fitted curve at half-maximal effect.

Row | Compound | Potency | activity change, negative = cytotoxicity
1 | COc1cc2c(cc1OC)[C@@H]1CC(=O)[C@@H](CC(C)C)CN1CC2 | inactive | 
2 | CCc1cccc2c3c([nH]c12)C(CC)(CC(=O)O)OCC3 (configuration not stated) | inactive | 
3 | OCCCCCCCl | inactive | 
4 | C=COCCCC | inactive | 
5 | O=C(O)c1cccc(C(F)(F)F)c1 | inactive | 
6 | C/C=C/C(=O)CCCC | inactive | 
7 | CC(C)C(O)(c1ccc(OC(F)(F)F)cc1)c1cncnc1 (configuration not stated) | inactive | 
8 | NC=O | inactive | 
9 | Nc1ccc(S(=O)(=O)Nc2nccs2)cc1 | inactive | 
10 | CC(N)C12CC3CC(CC(C3)C1)C2 (configuration not stated) | inactive | 
11 | CC(C)O.CC(C)O.CCOC(=O)/C=C(\C)O.CCOC(=O)/C=C(\C)O.[Ti] | inactive | 
12 | C=CC(=O)OCC1CCCO1 (configuration not stated) | inactive | 
13 | O=C(O)c1ccc(OCCN2CCCCC2)cc1 | inactive | 
14 | Cc1cc(O)c(Cl)cc1C | inactive | 
15 | C[C@H]1COc2c(C3(N)CC3)c(F)cc3c(=O)c(C(=O)O)cn1c23 | inactive | 
16 | CC1(C)C(=O)N(Cl)C(=O)N1Cl | inactive | 
17 | O=C(O)c1ccc(C(=O)O)cc1 | inactive | 
18 | Fc1ccccc1-c1ccccc1 | inactive | 
19 | Cn1ccc2cc3c(cc21)CCN3C(=O)Nc1cccnc1 |  | 3% [at 18.9 µM] (inactive)
20 | CN(C)N=Nc1ccccc1 | inactive | 
21 | OC[C@@H](O)[C@@H](O)CO | inactive | 
22 | CC(=O)OCCOC(C)=O | inactive | 
23 | CC(C)(C)c1ccc(O)c(O)c1 | inactive | 
24 | c1ccc2[nH]ccc2c1 | inactive | 
25 | C1=CCC2CC=CC2C1 (configuration not stated) | inactive | 
26 | CC1=C(/C=C/C(C)=C/C=C/C(C)=C/C(=O)Nc2ccc(O)cc2)C(C)(C)CCC1 | inactive | 
27 | CCCCC(CC)CN=C(N)NC(N)=NCCCCCCN=C(N)NC(N)=NCC(CC)CCCC (configuration not stated) | 16.8 µM (active) | 
